Measurements taken from PubChem BioAssay AID1159580 (chemical genetic matrix, 2015).
The campaign covered roughly 5,500 compounds. About 2,000 (36%) were called active. Not shown: some 18% with an inconclusive outcome. Cut-off read from the data, not from the text of the source: active = normalized growth mostly below about 0.91 (no sharp cut-off); inconclusive = no clear call, values can overlap the other calls; inactive = mostly above about 0.92. This is one part of the list.

Experiment: chemical genetic growth profiling, strain panel (AID 1159580);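 note: tested at 20 µM; growth read once vehicle control cultures reached saturation at 30 °C; 1 = growth at the plate median or of vehicle wells; lower values mean less growth of the strain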
Conditions: growth OD

Measured: normalized growth

O=C(O)CCC(=O)OC[C@@H](NC(=O)C(Cl)Cl)[C@H](O)c1ccc([N+](=O)[O-])cc1
inactive: S. cerevisiae deletion strains, locus YJR043C, strain POL32, stronger effect = lower value 0.977 | S. cerevisiae deletion strains, locus YJR066W, strain TOR1, stronger effect = lower value 0.981 | S. cerevisiae deletion strains, locus YKL009W, strain mrt4, stronger effect = lower value 1 | S. cerevisiae deletion strains, locus YKL068W, stronger effect = lower value 0.962 | S. cerevisiae deletion strains, locus YKL085W, strain MDH1 (second series), stronger effect = lower value 0.99 | S. cerevisiae deletion strains, locus YKL085W, strain MDH1, stronger effect = lower value 0.99 | S. cerevisiae deletion strains, locus YKL160W, strain elf1, stronger effect = lower value 0.98 | S. cerevisiae deletion strains, locus YKL190W, strain CNB1, stronger effect = lower value 0.993 | S. cerevisiae deletion strains, locus YKR001C, strain vps1, stronger effect = lower value 0.967 | S. cerevisiae deletion strains, locus YKR026C, strain gcn3, stronger effect = lower value 0.984 | S. cerevisiae deletion strains, locus YKR091W, strain srl3, stronger effect = lower value 0.971 | S. cerevisiae deletion strains, locus YLL001W, strain dnm1, stronger effect = lower value 0.937 | S. cerevisiae deletion strains, locus YLL026W, stronger effect = lower value 0.974 | S. cerevisiae deletion strains, locus YLL041C, strain sdh2, stronger effect = lower value 0.993 | S. cerevisiae deletion strains, locus YLR027C, strain aat2, stronger effect = lower value 0.99 | S. cerevisiae deletion strains, locus YLR039C, strain RIC1, stronger effect = lower value 0.964 | S. cerevisiae deletion strains, locus YLR058C, strain SHM2, stronger effect = lower value 0.976 | S. cerevisiae deletion strains, locus YLR102C, strain apc9, stronger effect = lower value 0.977 | S. cerevisiae deletion strains, locus YLR113W, strain HOG1, stronger effect = lower value 0.973 | S. cerevisiae deletion strains, locus YLR221C, strain rsa3, stronger effect = lower value 0.918 | S. cerevisiae deletion strains, locus YLR258W, strain gsy2, stronger effect = lower value 0.984 | S. cerevisiae deletion strains, locus YLR262C, strain YPT6 (second series), stronger effect = lower value 0.966 | S. cerevisiae deletion strains, locus YLR262C, strain YPT6, stronger effect = lower value 0.866 | S. cerevisiae deletion strains, locus YLR268W, strain sec22, stronger effect = lower value 0.974 | S. cerevisiae deletion strains, locus YLR320W, strain mms22, stronger effect = lower value 0.944 | S. cerevisiae deletion strains, locus YLR330W, strain CHS5, stronger effect = lower value 0.985 | S. cerevisiae deletion strains, locus YLR342W, strain FKS1 (second series), stronger effect = lower value 1.01 | S. cerevisiae deletion strains, locus YLR342W, strain FKS1, stronger effect = lower value 0.986 | S. cerevisiae deletion strains, locus YLR357W, strain rsc2, stronger effect = lower value 1 | S. cerevisiae deletion strains, locus YLR370C, strain arc18, stronger effect = lower value 0.944 | S. cerevisiae deletion strains, locus YLR371W, strain rom2, stronger effect = lower value 0.979 | S. cerevisiae deletion strains, locus YLR384C, strain iki3, stronger effect = lower value 0.987 | S. cerevisiae deletion strains, locus YLR418C, strain cdc73, stronger effect = lower value 0.974 | S. cerevisiae deletion strains, locus YML016C, strain PPZ1, stronger effect = lower value 0.979 | S. cerevisiae deletion strains, locus YML032C, strain rad52, stronger effect = lower value 0.968 | S. cerevisiae deletion strains, locus YML120C, strain ndi1, stronger effect = lower value 0.936 | S. cerevisiae deletion strains, locus YML124C, strain tub3, stronger effect = lower value 0.994 | S. cerevisiae deletion strains, locus YMR058W, strain fet3, stronger effect = lower value 0.983 | S. cerevisiae deletion strains, locus YMR078C, strain ctf18, stronger effect = lower value 0.978 | S. cerevisiae deletion strains, locus YMR125W, strain sto1, stronger effect = lower value 0.962 | S. cerevisiae deletion strains, locus YMR129W, stronger effect = lower value 0.988 | S. cerevisiae deletion strains, locus YMR205C, strain PFK2, stronger effect = lower value 1.01 | S. cerevisiae deletion strains, locus YMR223W, strain ubp8, stronger effect = lower value 0.997 | S. cerevisiae deletion strains, locus YMR231W, strain pep5, stronger effect = lower value 0.996 | S. cerevisiae deletion strains, locus YMR263W, strain SAP30, stronger effect = lower value 1.01 | S. cerevisiae deletion strains, locus YMR307W, strain GAS1, stronger effect = lower value 1.05 | S. cerevisiae deletion strains, locus YNL067W, strain RPL9B, stronger effect = lower value 1.03 | S. cerevisiae deletion strains, locus YNL071W, strain lat1, stronger effect = lower value 0.989 | S. cerevisiae deletion strains, locus YNL153C, strain GIM3, stronger effect = lower value 1.02 | S. cerevisiae deletion strains, locus YNL183C, strain NPR1, stronger effect = lower value 0.93 | S. cerevisiae deletion strains, locus YNL209W, strain ssb2, stronger effect = lower value 0.971 | S. cerevisiae deletion strains, locus YNL233W, strain BNI4, stronger effect = lower value 1.02 | S. cerevisiae deletion strains, locus YNL248C, strain rpa49, stronger effect = lower value 1.02 | S. cerevisiae deletion strains, locus YNL271C, strain bni1, stronger effect = lower value 0.97 | S. cerevisiae deletion strains, locus YNL298W, strain CLA4, stronger effect = lower value 0.983 | S. cerevisiae deletion strains, locus YNL307C, strain MCK1, stronger effect = lower value 0.99 | S. cerevisiae deletion strains, locus YNL322C, strain KRE1 (second series), stronger effect = lower value 0.962 | S. cerevisiae deletion strains, locus YNR049C, strain mso1, stronger effect = lower value 0.972 | S. cerevisiae deletion strains, locus YNR052C, strain pop2, stronger effect = lower value 0.989 | S. cerevisiae deletion strains, locus YOL006C, strain TOP1, stronger effect = lower value 1.15 | S. cerevisiae deletion strains, locus YOL012C, strain htz1 0.661 | S. cerevisiae deletion strains, locus YOL147C, strain pex11, stronger effect = lower value 0.988 | S. cerevisiae deletion strains, locus YOR001W, strain rrp6, stronger effect = lower value 1.04 | S. cerevisiae deletion strains, locus YOR061W, strain CKA2, stronger effect = lower value 0.967 | S. cerevisiae deletion strains, locus YOR069W, strain VPS5, stronger effect = lower value 0.967 | S. cerevisiae deletion strains, locus YOR070C, strain gyp1, stronger effect = lower value 0.999 | S. cerevisiae deletion strains, locus YOR080W, strain dia2, stronger effect = lower value 0.98 | S. cerevisiae deletion strains, locus YOR083W, strain WHI5, stronger effect = lower value 0.978 | S. cerevisiae deletion strains, locus YOR106W, strain vam3, stronger effect = lower value 0.998 | S. cerevisiae deletion strains, locus YOR136W, strain idh2, stronger effect = lower value 0.984 | S. cerevisiae deletion strains, locus YOR144C, strain elg1, stronger effect = lower value 0.988 | S. cerevisiae deletion strains, locus YOR184W, strain ser1, stronger effect = lower value 0.987 | S. cerevisiae deletion strains, locus YOR231W, strain MKK1, stronger effect = lower value 0.971 | S. cerevisiae deletion strains, locus YOR265W, strain rbl2, stronger effect = lower value 0.976 | S. cerevisiae deletion strains, locus YOR270C, strain vph1, stronger effect = lower value 0.987 | S. cerevisiae deletion strains, locus YOR290C, strain snf2, stronger effect = lower value 0.928 | S. cerevisiae deletion strains, locus YOR316C, strain cot1, stronger effect = lower value 0.97 | S. cerevisiae deletion strains, locus YPL051W, strain arl3, stronger effect = lower value 0.998 | S. cerevisiae deletion strains, locus YPL078C, strain atp4, stronger effect = lower value 0.988 | S. cerevisiae deletion strains, locus YPL106C, strain sse1, stronger effect = lower value 0.944 | S. cerevisiae deletion strains, locus YPL240C, strain hsp82, stronger effect = lower value 0.995 | S. cerevisiae deletion strains, locus YPL256C, strain CLN2, stronger effect = lower value 0.981 | S. cerevisiae deletion strains, locus YPR119W, strain clb2, stronger effect = lower value 0.982 | S. cerevisiae deletion strains, locus YPR141C, strain kar3, stronger effect = lower value 0.975 | S. cerevisiae deletion strains, locus YPR163C, strain tif3, stronger effect = lower value 0.983 | S. cerevisiae deletion strains, locus YPR167C, strain met16, stronger effect = lower value 0.991 | S. cerevisiae deletion strains, strain wtn01, stronger effect = lower value 1 | S. cerevisiae strains, strain wild type, stronger effect = lower value 0.984
